# Source: ChEMBL document CHEMBL4513216, “Probing the Open Global Health Chemical Diversity Library for Multistage-Active Starting Points for Next-Generation Antimalarials” (ACS Infect Dis, 2020)
# Hit rate of the full screen: of about 68,000 compounds, about 2,700 (4%) showed an effect of 50% or more. Only a selection was taken, and strong results are over-represented in it overall.
# System: Plasmodium berghei
# Assay: Screen against P. berghei liver stage (PbLuc), transformed with Luciferase, at 2uM
# Type: functional, HepG2
# Settings: tested at 2 uM
row,SMILES,INHIBITION [%]
1,Cc1nc(N)sc1C(=O)N1CCCC(c2nccn2CCCN(C)C)C1 (stereo unspecified),29.02
2,COCCN1CCCC(O)(CN2CCN(Cc3ccncc3)CC2)C1=O (stereo unspecified),15.73
3,CN(C)c1ncccc1CNC(=O)NCC(c1cccs1)N(C)C (stereo unspecified),31.55
4,CCNc1ncc(C(=O)NCc2csc(-c3ncccn3)n2)cn1,-27.47
5,COC(=O)CN(C(=O)C(C)c1c(F)cccc1F)c1cccc(C)n1 (stereo unspecified),-23.76
6,CN(CCOc1ccc(C#N)cc1)CC1CCS(=O)(=O)C1 (stereo unspecified),14.59
7,CC(CCN1CCC(n2cc(CCO)nn2)CC1)c1ccccc1 (stereo unspecified),30.89
8,CC(c1ccc(F)cc1)N1CCN(Cc2nccn2C)CC1 (stereo unspecified),5.09
9,Cc1ccsc1CNCc1c(C(C)C)nn(C)c1N1CCOCC1,-28.5
10,CCn1cc(CNCC(c2ccc(C)s2)N2CCOCC2)cn1 (stereo unspecified),8.33
11,O=C(c1cn(CC(=O)N2CCCCCC2)c2ccccc12)C1CC1,-45.95
12,Cc1ncsc1C(=O)NC1CCN(CCC(=O)Nc2ccccc2)CC1,1.02
13,O=C(NCCn1cc(Cl)cn1)C1CCN(C(=O)C2CC2)CC1,23.64
14,COc1ccnc(N2CCN(C(=O)c3cscn3)CC2)n1,50.98
15,N[C@H]1CN(C(=O)c2ccc3[nH]c(=O)c(=O)[nH]c3c2)C[C@@H]1c1ccccc1,-6.88
16,O=C(c1ccc(S(=O)(=O)N2CCNCC2)cc1)N1CCCC(O)C1 (stereo unspecified),57.4
17,COc1cccc(C(=O)N(C)C(C)c2c(C)n[nH]c2C)c1OC (stereo unspecified),50.63
18,CCc1cnc(CN(C)C2CCN(CCc3cccs3)C2)o1 (stereo unspecified),66.97
19,CSc1ccc(CNc2ccccc2CN2CCC(O)CC2)cc1,50.03
20,Cn1cc(CN(C/C=C/c2ccccc2)C2CC2)cn1,-17.37
21,c1cnc(N2CCC(c3csc(Nc4cnccn4)n3)CC2)nc1,-41.06
22,O=C([C@@H]1CCO[C@@H]2CCN(CC3CC3)C[C@H]21)N1CCCC1,-16.33

row,SMILES,INHIBITION [%]
1,CCn1ccnc1CN1CCN(c2nccc(OC)n2)CC1C (stereo unspecified),72.05
2,O=C([C@H]1COC[C@H]2CN(C3CCOCC3)C[C@H]21)N1CCCO1,-17.39
3,c1ccc(CN2CCOCC3(CCN(C4CCOCC4)C3)C2)cc1 (stereo unspecified),-28.17
4,CC(C)C(c1cccnc1)N(C)C(=O)Cc1c(F)cccc1F (stereo unspecified),54.29
5,CCC(C)c1cc(C(=O)N(CC(=O)NC)c2cccc(F)c2)on1 (stereo unspecified),-7.58
6,Cc1ncc(C(=O)N2CCCN(Cc3ccccc3F)CC2)c(O)n1,52.74
7,CCc1ccc(O)c(C(=O)N2CCN(CC(=O)N(CC)CC)CC2)c1,-19.78
8,O=C(Nc1ccc(-c2csnn2)cc1)N1CCC(N2CCCC2)C1 (stereo unspecified),-55.13
9,O=C(COc1coc(CN2CCCCC2)cc1=O)Nc1cccc(Cl)c1,-13.13
10,Cc1ccc2c(c1)C(=O)NCC1(CCN(C(=O)c3cc(C)no3)CC1)O2,9.51
11,O=C(NCC1(Sc2ccccc2)CC1)c1ccc(=O)[nH]n1,-5.26
12,CSc1ccc(C(=O)C2CCCN(C(=O)CCn3cncn3)C2)cc1 (stereo unspecified),55.25
13,CS(=O)(=O)Cc1nc(CN2CCc3ccccc3CC2)cs1,41.05
14,CCc1noc(C(C)N2CCN(Cc3cnc(C)cn3)CC2)n1 (stereo unspecified),-1.29
15,CC(c1ccccc1)N(C)C(=O)CN1CCCc2cc(F)cc(F)c21 (stereo unspecified),27.52
16,O=C(NCCc1nnc2n1CCC2)NCC1(c2cccc(F)c2)CC1,-14.15
17,CCCS(=O)(=O)N1CCC2(CC1)CC(N1CCCC1)c1ccccc12 (stereo unspecified),-21.74
18,C[C@@H]1C[C@H]2CN(C(=O)C3=CCCCC3)C[C@H]2O1,28.2
19,COCCN1CC[C@@H]2O[C@@H](COCC(=O)N3CCCC3)CC[C@@H]21,-14.49
20,COCC(=O)N1CCN(C(=O)C2CCCCC2)[C@@H](C(=O)OC)C1,72.68
21,COC1CCN(C(=O)Cn2ncc(N3CCCCC3)cc2=O)C1 (stereo unspecified),11.69
22,O=C(Nc1c(N2CCCC2)cccc1N1CCCC1)c1cnccn1,19.33

row,SMILES,INHIBITION [%]
1,CC1=C[C@@H](CC#N)[C@H](C(C)C)C[C@H]1CC(=O)N1CCN(C)CC1,62.8
2,Cc1nc(-c2ccsc2)ccc1C(=O)NCCN1CCOCC1,13
3,CCN1C(=O)CO[C@@H]2CN(C(=O)C3CCOCC3)C[C@H]21,18.31
4,O=C(c1cccc(Oc2ccccc2)c1)N1CCCC(O)(CO)CC1 (stereo unspecified),53.66
5,COc1cccc(Cl)c1C(C(=O)O)N1CCC(O)(c2cccnc2)CC1 (stereo unspecified),-4.09
6,CC(C)c1nn(C)c(N(C)C)c1CNCc1ccnn1C,32.93
7,CN1CCN(CC[C@@H]2CC[C@H](O)[C@@H](C(=O)Nc3ccccc3)O2)CC1,29.85
8,Cc1nc(O)c2c(n1)CCN(Cc1cc(C)sc1C)CC2,-0.21
9,O=S(=O)(N1CCCC1)N1CC(c2ccnc(Nc3ccccn3)n2)C1,17.72
10,O=S(=O)(NC1=NCN(CCc2cccs2)CN1)c1ccccc1,18.22
11,CC(Cc1ccc2c(c1)OCO2)c1cn(CCc2c[nH]cn2)nn1 (stereo unspecified),46.58
12,COC(=O)Cn1ccc(NS(=O)(=O)c2ccc3c(c2)CCC3)n1,53.98
13,CCc1c(C(=O)N2CC(C)OC(C)(C)C2)cnn1-c1ccccn1 (stereo unspecified),24.23
14,CCN1C[C@H]2C3(CCN(C(C)=O)CC3)CC[C@@]2(C(=O)N(C)C)C1,17.47
15,Cc1nn(C2CCS(=O)(=O)C2)c(O)c1Cc1ccccc1Cl (stereo unspecified),-0.89
16,CCc1cc(NC2CCN(CC(N)=O)CC2)nc(N2CCCCC2)n1,-69.81
17,COC(=O)CCNC(=O)c1ccc(OCc2ccccc2)nc1,-45.68
18,CCN1CCC(NC(=O)Cn2cc(C)c3ccccc32)CC1,-3.38
19,O=C(c1ccncn1)N1CCC[C@]2(C[C@H](OCC3CC3)CO2)C1,16.78
20,COCC1(CNC(=O)[C@@]23CNC[C@@H]2CN(C2CCCC2)C3)CC1,83.98
21,CCn1c(CN2CCCN(C(=O)OC)CC2)nc2c(F)cccc21,20.28
22,Cc1nc(N2CCCC2)nc2c1CCN(C(=O)NC(C)C)CC2,-4.2

row,SMILES,INHIBITION [%]
1,Cn1cc(NC(=O)c2cc3c(s2)CCCC3)cn1,-56.09
2,CN1CCc2ccc(NCc3cscn3)cc2C1=O,36.28
3,COc1ccc(CC(=O)N2CCCC(c3nncn3C)C2)cc1 (stereo unspecified),14.26
4,CN(C)C(=O)Cc1ccccc1NCc1nc(Cc2ccccc2)no1,-12.95
5,CCCn1nccc1S(=O)(=O)N1CCC2(CCCN(C(C)C)C2=O)C1 (stereo unspecified),38.67
6,CNC(=O)[C@@H](C1CCCCC1)N1CCC[C@H]1C(=O)N(C)CCN(C)C,27.65
7,CN(C)CCCN(CCC#N)C(=O)Nc1ccc2[nH]ccc2c1,-28.09
8,O=C(CCc1ccsc1)NS(=O)(=O)Cc1ccon1,-6.64
9,OC1(CN2CCOC(Cn3cccn3)C2)CCCCC1 (stereo unspecified),-1.88
10,CCC(=O)N1CCN(C(=O)CCn2cc(Cl)cn2)[C@H]2CS(=O)(=O)C[C@H]21,32.71
11,OC1CN(Cc2ccccc2)CCN(c2ccncc2)C1 (stereo unspecified),1.42
12,O=C1CCCc2cc(-c3csc(CCN4CCOC4=O)n3)ccc2N1,33.01
13,COCc1nc(-c2ccnc(N3CCNCC3)n2)no1,-8.07
14,CN1Cc2c(C(=O)Nc3cccnc3)ncn2-c2ccccc2S1(=O)=O,8.85
15,Cc1occc1C(=O)N1CCC2(CCN(Cc3nccs3)CC2)C1,-114.33
16,Cc1ccccc1CN1CCC2(CC1)CN(S(=O)(=O)c1ccccc1)C2,43.51
17,Cc1ccc2nc(C3CCN(CC4CC4)CC3)nn2c1,28.95
18,CN1CCN(Cc2cn3c(n2)CNCC3)CC1,33.11
19,CCCNC(=O)C(C)Oc1ccccc1 (stereo unspecified),64.08
20,O=C([C@H]1C[C@H]2OCC[C@H]2N(CC2CC2)C1)N1CCCC1,63.14
21,O=C(COCc1ccccc1)N1CCCC(n2cncn2)C1 (stereo unspecified),24.15
22,Cc1nc2c(C(=O)N[C@H]3C[C@H]4CN(C)CCN4C3)cccc2[nH]1,-51.5

row,SMILES,INHIBITION [%]
1,O=C(NCCCN1CCOCC1)c1cc(-c2ccccc2)[nH]n1,-55.91
2,CCN(Cc1ccncc1)CC1(O)CCN(C(=O)c2cnn(C)c2)C1 (stereo unspecified),52.82
3,CC(=O)N1CCC(C(=O)N2CCOC(CC3CCCCC3)C2)CC1 (stereo unspecified),38.49
4,Cc1ccc(CNC(=O)Cn2nc(-c3ccc(F)cc3)oc2=O)cc1F,1.6
5,Cc1ccc(N2CCCC(NCCS(C)(=O)=O)C2)nn1 (stereo unspecified),52.6
6,COc1cccc(-c2n[nH]cc2C(=O)NC(C)CC(=O)O)c1 (stereo unspecified),1.06
7,CS(=O)(=O)CCCNC1(c2cccc(Cl)c2)CCCC1,17.2
8,CC1(C)CN(CC(F)(F)F)CCN1CC(=O)NC1CC1,65.42
9,COCCN(Cc1cccs1)C(=O)c1ccc(=O)n(C)c1,29.13
10,O=C(CCNCc1cccc2c1OCCCO2)NC1CCCC1,-42.54
11,Cc1ccc(O)c(CNCC2CCCN2c2cccnn2)n1 (stereo unspecified),24.88
12,CCc1nc(CN2CCCN(C(=O)c3cc(C)on3)CC2)cs1,-24.11
13,CCn1cnnc1C1CCN(C(=O)c2cc(F)ccc2OC)CC1,27.5
14,CNC(=O)c1cccc(CNC(C)c2ccc(F)cc2N(C)C)c1 (stereo unspecified),55.25
15,Cc1ccsc1-c1nccn1CCS(C)(=O)=O,38.1
16,CNC(=O)c1ccc(NC(=O)NC(C)c2cc(C)oc2C)cc1 (stereo unspecified),50.59
17,CNC(=O)N1CC[C@@H]2CN(Cc3cccc(OC)c3)S(=O)(=O)[C@@H]2CC1,-72.58
18,CNC(=O)c1nc(CN2CCOC(CCCC(C)C)C2)no1 (stereo unspecified),-65.52
